# Most compounds without a hit are left out; they make up all but 4.8% or so of the library.
# ATXN2 expr inh – Primary qHTS for Inhibitors of ATXN expression; HEK-293 ATXN2-luciferase reporter, luminescence, 24 h; 360,000 compounds, 0.72% hits; Potency, µM (doses to about 57 µM), inactives show top-dose activity change, negative = inhibition, hits mostly inhibitors; also: potency is read from the fitted curve at half-maximal effect; % is scaled to controls: 0 for no effect and ±100 for the full control effect; nearly all actives have a fitted effect of over 55% in size
#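 ATXN2-luciferase reporter cells (luciferase flanked by upstream and downstream ATXN2 gene portions) were treated 24 h at 37 °C with compounds at up to 57 uM. SteadyGlo luminescence gave expression; GF-AFC fluorescence gave viability.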
# TGFb SMAD3 inh – qHTS for Inhibitors of TGF-b. HepG2 CAGA-GFP TGF-b/SMAD3 reporter, GFP fluorescence, 18 h; TGF-beta stimulated, 500 pg/mL final. Potency, µM (highest dose often 46.1 µM), inactives show top-dose activity, negative = inhibition, hits mostly inhibitors. 410,000 compounds, 1.2% hits. AID 588855, 2011; also: potency is read from the fitted curve at half-maximal effect; % is scaled to controls: 0 for no effect and ±100 for the full control effect; nearly all actives have a fitted effect of over 65% in size
#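 Using HEPG2 CAGA-GFP reporter cells at 1000 cells/well, we pinned test compounds, stimulated with recombinant TGF-beta (500 pg/mL final) and measured total well GFP after 18 h.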
# HepG2 tox – qHTS for Inhibitors of TGF-b: Cytotox Counterscreen; HepG2 CAGA-GFP viability, ATP luminescence, 18 h; Potency, µM (highest dose often 46.1 µM), for the others: at the highest dose activity change, negative = cytotoxicity, most hits filed as cytotoxic; 410,000 compounds, 0.76% hits; also: potency is read from the fitted curve at half-maximal effect
#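 CellTiter-Glo luminescence gave cytotoxicity after 18 hours at 37 degrees C. The cells were HepG2 CAGA-GFP in 1% FBS DMEM, stimulated with 500 pg/mL TGF-beta after compound addition. %Activity was normalised to no-cell wells (complete cell-killing) and DMSO (no toxicity), and curves were fitted and classified.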
# S2 tox – Viability Counterscreen for Primary qHTS for Inhibitors of ATXN expression. Potency, µM (highest dose often 56.7 µM), most hits filed as cytotoxic. 400,000 compounds, 0.49% hits. S2 cells (HEK-293 line with an ATXN2-luciferase reporter) viability, CellTiter-Fluor protease fluorescence, 24 h; also: potency is read from the fitted curve at half-maximal effect; nearly all actives have a fitted effect of over 40% in size
# D3 ag – qHTS of D3 Dopamine Receptor Agonist: qHTS; D(3) dopamine receptor (Homo sapiens), P35462; D3R DiscoveRx beta-arrestin cells, luminescence, 90 min; max activation, %; 410,000 compounds, 0.58% hits; in the data active = max activation above about 30%; also: 0% is about no effect
# Target sequence (P35462 whole entry, looked up): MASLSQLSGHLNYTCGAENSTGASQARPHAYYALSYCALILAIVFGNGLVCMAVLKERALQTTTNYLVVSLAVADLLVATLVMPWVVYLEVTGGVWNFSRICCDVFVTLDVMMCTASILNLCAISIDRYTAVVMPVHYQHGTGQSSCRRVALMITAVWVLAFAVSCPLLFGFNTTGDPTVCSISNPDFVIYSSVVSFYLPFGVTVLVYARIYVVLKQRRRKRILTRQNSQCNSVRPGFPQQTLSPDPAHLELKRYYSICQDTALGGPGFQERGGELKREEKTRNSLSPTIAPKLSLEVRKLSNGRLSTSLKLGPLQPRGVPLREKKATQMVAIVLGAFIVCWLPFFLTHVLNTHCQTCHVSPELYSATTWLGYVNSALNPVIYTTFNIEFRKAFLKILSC
#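 Cells at 1500/well, incubated overnight, then treated with pinned compounds (dopamine as control) for 90 min at 37 degrees C. DiscoveRx reagent added for 30 - 60 minutes at room temperature; luminescence read.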
# D3 antag – qHTS of D3 Dopamine Receptor Antagonist: qHTS; D(3) dopamine receptor (Homo sapiens), P35462; 360,000 compounds, 2.5% hits; D3R cells, DiscoveRx beta-arrestin luminescence, antagonist mode; hits give low values; max response, negative = inhibition, %; in the data active = max response below about -50%; inconclusive = no clear call, values can overlap the other calls; also: % is scaled to controls: 0 for no effect and ±100 for the full control effect
#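 Cells plated overnight at 1500 cells/well, then exposed to library compounds with dopamine controls for 90 minutes at 37 degrees C. DiscoveRx reagent added for 30–60 minutes at room temperature; luminescence read, quantitative HTS format.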
# An asterisk follows results filed as active; i = inactive; ? = inconclusive; . = not tested or not shown. Unless noted, calls follow the shape of the dose curve; as a rule, active = well fitted curve in the direction sought with a large enough effect; inconclusive = small, poorly fitted or top-dose-only effect, or another doubt; inactive = no such curve, though single readings can be large; an effect the other way counts as inactive or inconclusive.
SMILES,ATXN2 expr inh,TGFb SMAD3 inh,HepG2 tox,S2 tox,D3 ag,D3 antag
O=C(CCC(=O)Nc1cccc(Cl)c1)N/N=C/c1cc([N+](=O)[O-])ccc1O,?,-36%,-25%,?,-16,-62*
O=C(Cn1cnnn1)N[C@@H]1C(=O)N2C(C(=O)O)=C(CSc3nncs3)CS[C@H]12,.,.,.,i,0,.
COc1ccccc1N1CCN(C(c2ccc(N(C)C)cc2)c2nnnn2CCc2ccccc2)CC1 (configuration not stated),-2%,-14%,4%,i,1,-51*
CCOC(=O)C(CC)Sc1ncnc2sc3c(c12)CCCC3 (configuration not stated),-3%,9%,-1%,i,5,.
COc1cc(NC(=O)c2ccc(NC(=O)N3CCSc4ncccc43)cc2)cc(OC)c1,.,-15%,-15%,.,5,.
CC(/C=C/C=C(\C)C(=O)O[C@@H]1O[C@H](CO[C@@H]2O[C@H](CO)[C@@H](O)[C@H](O)[C@H]2O)[C@@H](O)[C@H](O)[C@H]1O)=C\C=C\C=C(C)\C=C\C=C(/C)C(=O)O[C@@H]1O[C@H](CO[C@@H]2O[C@H](CO)[C@@H](O)[C@H](O)[C@H]2O)[C@@H](O)[C@H](O)[C@H]1O,.,.,.,.,12,.
Cc1cc(-c2nnc3n2N=C(C(C)(C)C)CS3)n[nH]1,-7%,0%,-4%,i,-7,-52*
COc1cc(-c2nnc(SCCOc3ccc(Cl)cc3)o2)cc(OC)c1OC,1%,1%,8%,i,-8,.
CC(CNC(=S)Nc1cc(F)cc(F)c1)CSc1ccc(Cl)cc1 (configuration not stated),?,18µM*,-75%,?,-1,?
Cc1cccc(NC(=O)C2CCN(S(=O)(=O)c3ccc4c(c3)OCCO4)CC2)n1,-12%,-12%,36%,?,-5,-54*
CO[C@H]1C=CC=C(C)C(=O)NC2=CC(=O)C(NCCN(C)C)=C(C[C@@H](C)C[C@H](OC)[C@@H](O)[C@@H](C)C=C(C)[C@@H]1OC(N)=O)C2=O,0.077µM*,.,.,.,.,.
O=C(/C=C/c1ccccc1)/C=C/c1ccccc1,?,?,-17%,40µM*,-1,-58*
COc1ccccc1N1CCN(CCCn2c(=S)[nH]c3ccccc3c2=O)CC1,-12%,0%,-11%,i,-19,-109*
CCOc1ccccc1NC(=O)CNC(=O)c1nn(-c2ccc(OC)c(OC)c2)c(=O)c2ccccc12,-19%,31%,1%,?,18,82
CCc1ccccc1NC(=S)N(CCN(C)C)C(C)c1ccco1 (configuration not stated),0%,27%,1%,i,-4,-146*
CN(C)CC(C)(C)CNC(=O)c1cnn(-c2nccc(-c3ccc4c(c3)OCO4)n2)c1-c1ccco1,.,.,.,i,.,.
CC1(Cc2cccc(C(N)=O)c2)C(=O)Nc2c(Cl)cccc21 (configuration not stated),16%,12%,3%,i,7,27
Cc1cc(-c2nn(-c3ccccc3F)cc2CN2CCN(c3ccccn3)CC2)c(C)s1,6%,-14%,-29%,i,-19,-79*
Cc1ccc(CNC(=O)CN2CCCC(C)C2)cc1 (configuration not stated),0%,15%,0%,i,-6,-71*
COCCN1C(=O)c2[nH]nc(-c3ccccc3O)c2C1c1ccc(OCc2ccccc2)c(OC)c1 (configuration not stated),.,?,-73%,.,7,.
COc1ccc(C=C(C(C)=O)C(C)=O)cc1OC,-5%,7%,-36%,i,2,-50*
COc1cc(/C=C/c2ccc3c(Br)cc(Br)c(O)c3n2)ccc1O,.,?,-45%,?,-27,-91*
CCn1c(-c2ccccc2F)nc2cc(NC(C)=O)cc(C(=O)NC(c3ccccn3)C(F)(F)F)c21 (configuration not stated),.,.,.,i,.,.
